Experimental data published in PubChem BioAssay (NCATS).
Records with an inconclusive call do not appear. Activity calls are given as the source filed them. Calls follow the shape of the dose curve; as a rule, active = well fitted cell-killing curve with a large enough effect; inconclusive = small, poorly fitted or top-dose-only effect, or effect the other way; inactive = flat fitted curve, though single readings scatter.

Key:
Assay in all cases: Primary qHTS to identify gynecologic anti-cancer compounds using libraries of approved drugs and bioactive compounds (AID 1345084); also: nearly all actives have a fitted effect of over 55% in size
C33A = settings: Gynecologic cancer cell panel viability, ATPlite luminescence, 48 h; series mostly up to 57.5 µM
In short: (§1)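 Five-point cytotoxicity, 48 h drug exposure at 37 C, 5% CO2, on cells seeded 16 h beforehand. ATP content read by ATPlite luminescence.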

CAOV3 = settings: Gynecologic cancer cell panel viability, ATPlite luminescence, 48 h; series mostly up to 57.5 µM
In short: as §1

CASKI = settings: Gynecologic cancer cell panel viability, ATPlite luminescence, 48 h; series mostly up to 57.5 µM
In short: as §1

Es-2 = settings: Gynecologic cancer cell panel viability, ATPlite luminescence, 48 h; series mostly up to 57.5 µM
In short: as §1

HeLa = settings: Gynecologic cancer cell panel viability, ATPlite luminescence, 48 h; series mostly up to 57.5 µM
In short: as §1

Hek293T = settings: Gynecologic cancer cell panel viability, ATPlite luminescence, 48 h, control line for the selectivity index; series mostly up to 57.5 µM
In short: as §1

JEG-3 = settings: Gynecologic cancer cell panel viability, ATPlite luminescence, 48 h; series mostly up to 57.5 µM
In short: as §1

OV90 = settings: Gynecologic cancer cell panel viability, ATPlite luminescence, 48 h; series mostly up to 57.5 µM
In short: as §1

PA-1 = settings: Gynecologic cancer cell panel viability, ATPlite luminescence, 48 h; series mostly up to 57.5 µM
In short: as §1

SKOV3 = settings: Gynecologic cancer cell panel viability, ATPlite luminescence, 48 h; series mostly up to 57.5 µM
In short: as §1

Tov-21-G = settings: Gynecologic cancer cell panel viability, ATPlite luminescence, 48 h; series mostly up to 57.5 µM
In short: as §1

Tov112D = settings: Gynecologic cancer cell panel viability, ATPlite luminescence, 48 h; series mostly up to 57.5 µM
In short: as §1
% is scaled to controls: 0 for no effect and ±100 for the full control effect.

Oc1ccccc1-c1cc(-c2ccccc2F)[nH]n1
inactive: Potency (C33A) | Potency (CAOV3) | outcome (CASKI) | Potency (Es-2) | Potency (HeLa) | Potency (Hek293T) | Potency (JEG-3) | Potency (OV90) | Potency (PA-1) | Potency (SKOV3) | Potency (Tov-21-G) | Potency (Tov112D)

O=C1OC(c2ccc(O)cc2)C(O)=C1Cc1ccccc1 (stereo not given)
inactive: Potency (C33A) | Potency (CAOV3) | outcome (CASKI) | Potency (Es-2) | Potency (HeLa) | Potency (Hek293T) | Potency (JEG-3) | Potency (OV90) | Potency (PA-1) | Potency (SKOV3) | Potency (Tov-21-G) | Potency (Tov112D)

CC1=C(C)C(=O)OC(C(C)C2C(O)CC3C4C5OC5C5(O)CC(OC6OC(CO)C(OC7OC(C)C(O)C(O)C7O)C(O)C6O)CC(O)C5(C)C4CCC32C)C1 (stereo not given)
inactive: Potency (C33A) | Potency (CAOV3) | outcome (CASKI) | Potency (Es-2) | Potency (HeLa) | Potency (Hek293T) | Potency (JEG-3) | Potency (OV90) | Potency (PA-1) | Potency (SKOV3) | Potency (Tov-21-G) | Potency (Tov112D)

COC(=O)C1=CO[C@@H](O[C@@H]2O[C@H](CO)[C@@H](O)[C@H](O)[C@H]2O)[C@@H]2[C@@H](C(=O)O)CC[C@H]12
inactive: Potency (C33A) | Potency (CAOV3) | outcome (CASKI) | Potency (Es-2) | Potency (HeLa) | Potency (Hek293T) | Potency (JEG-3) | Potency (OV90) | Potency (PA-1) | Potency (SKOV3) | Potency (Tov-21-G) | Potency (Tov112D)

CC(C)c1c(NC(=O)Nc2ccc(Cl)cc2)c(=O)n(-c2ccccc2)n1C
inactive: Potency (C33A) | Potency (CAOV3) | outcome (CASKI) | Potency (Es-2) | Potency (HeLa) | Potency (Hek293T) | Potency (JEG-3) | Potency (OV90) | Potency (PA-1) | Potency (SKOV3) | Potency (Tov-21-G) | Potency (Tov112D)

COc1cccc2c1c(O)c(C(=O)N(C)c1ccc(C(F)(F)F)cc1)c(=O)n2C
inactive: Potency (C33A) | Potency (CAOV3) | outcome (CASKI) | Potency (Es-2) | Potency (HeLa) | Potency (Hek293T) | Potency (JEG-3) | Potency (OV90) | Potency (PA-1) | Potency (SKOV3) | Potency (Tov-21-G) | Potency (Tov112D)

CCC(C)(C)C1CCc2c(sc(NC(=O)c3ccc(Br)cc3)c2C#N)C1 (stereo not given)
inactive: Potency (C33A) | Potency (CAOV3) | outcome (CASKI) | Potency (Es-2) | Potency (HeLa) | Potency (Hek293T) | Potency (JEG-3) | Potency (OV90) | Potency (PA-1) | Potency (SKOV3) | Potency (Tov-21-G) | Potency (Tov112D)

COC(=O)C1=CO[C@@H](O[C@@H]2O[C@H](CO)[C@@H](O)[C@H](O)[C@H]2O)[C@@H]2[C@@H](CO)[C@@H](O)C(O)[C@H]12 (stereo not given in full)
inactive: Potency (C33A) | Potency (CAOV3) | outcome (CASKI) | Potency (Es-2) | Potency (HeLa) | Potency (Hek293T) | Potency (JEG-3) | Potency (OV90) | Potency (PA-1) | Potency (SKOV3) | Potency (Tov-21-G) | Potency (Tov112D)

CC(C)c1ccc2c(c1)C(=O)CC1C(C)(C(=O)O)CCCC21C (stereo not given)
inactive: Potency (C33A) | Potency (CAOV3) | outcome (CASKI) | Potency (Es-2) | Potency (HeLa) | Potency (Hek293T) | Potency (JEG-3) | Potency (OV90) | Potency (PA-1) | Potency (SKOV3) | Potency (Tov-21-G) | Potency (Tov112D)

COc1c2cc(c(O[C@@H]3O[C@H](CO)[C@@H](O)[C@H](O)[C@H]3O)c1OC)CCCCC(O)CCc1ccc(O)c-2c1 (stereo not given in full)
inactive: Potency (C33A) | Potency (CAOV3) | outcome (CASKI) | Potency (Es-2) | Potency (HeLa) | Potency (Hek293T) | Potency (JEG-3) | Potency (OV90) | Potency (PA-1) | Potency (SKOV3) | Potency (Tov-21-G) | Potency (Tov112D)

COC(=O)C(CC1(OC(=O)C(C)C)c2ccccc2N2C(=O)C(C)(C)N(O)C21)n1cnc2ccccc2c1=O (stereo not given)
inactive: Potency (C33A) | Potency (CAOV3) | outcome (CASKI) | Potency (Es-2) | Potency (HeLa) | Potency (Hek293T) | Potency (JEG-3) | Potency (OV90) | Potency (PA-1) | Potency (SKOV3) | Potency (Tov-21-G) | Potency (Tov112D)

CN(C)c1ccc(C2O[C@@H](c3ccccc3)C[C@H](c3ccccc3)O2)cc1 (stereo not given in full)
inactive: Potency (C33A) | Potency (CAOV3) | outcome (CASKI) | Potency (Es-2) | Potency (HeLa) | Potency (Hek293T) | Potency (JEG-3) | Potency (OV90) | Potency (PA-1) | Potency (SKOV3) | Potency (Tov-21-G) | Potency (Tov112D)

Cc1occc(=O)c1O[C@@H]1O[C@H](CO[C@@H]2OC[C@](O)(CO)[C@H]2O)[C@@H](O)[C@H](O)[C@H]1O
inactive: Potency (C33A) | Potency (CAOV3) | outcome (CASKI) | Potency (Es-2) | Potency (HeLa) | Potency (Hek293T) | Potency (JEG-3) | Potency (OV90) | Potency (PA-1) | Potency (SKOV3) | Potency (Tov-21-G) | Potency (Tov112D)

C=CC(C)(O)CC/C=C(\C)C(=O)O[C@@H]1[C@@H](O)[C@H](OC(C)(C=C)CC/C=C(\C)C(=O)O[C@@H]2O[C@H](CO)[C@@H](O)[C@H](O)[C@H]2O)O[C@H](CO)[C@H]1OC(=O)/C(C)=C/CCC(C)(O)C=C (stereo not given in full)
inactive: activity change, negative = cytotoxicity (C33A) 1.06% [at 11.6 µM] | activity change, negative = cytotoxicity (CAOV3) -0.925% [at 11.6 µM] | activity change, negative = cytotoxicity (CASKI) -1.1% [at 11.6 µM] | activity change, negative = cytotoxicity (Es-2) 0.394% [at 11.6 µM] | activity change, negative = cytotoxicity (HeLa) -4.07% [at 11.6 µM] | activity change, negative = cytotoxicity (Hek293T) 7.88% [at 11.6 µM] | activity change, negative = cytotoxicity (JEG-3) -0.355% [at 11.6 µM] | activity change, negative = cytotoxicity (OV90) -1.43% [at 11.6 µM] | activity change, negative = cytotoxicity (PA-1) 3.07% [at 11.6 µM] | activity change, negative = cytotoxicity (SKOV3) -0.696% [at 11.6 µM] | activity change, negative = cytotoxicity (Tov-21-G) 0.188% [at 11.6 µM] | activity change, negative = cytotoxicity (Tov112D) -0.614% [at 11.6 µM]

CC1OC(OC2C(OC(=O)[C@]34CCC(C)(C)C[C@H]3C3=CCC5[C@@]6(C)CC[C@H](OC7OC(C(=O)O)C(O)C(O)C7O)C(C)(C)C6CC[C@@]5(C)[C@]3(C)CC4O)OC(CO)C2O)C(O)C(O)C1OC1OCC(O)C(O)C1O (stereo not given in full)
inactive: activity change, negative = cytotoxicity (C33A) 6.97% [at 11.6 µM] | activity change, negative = cytotoxicity (CAOV3) 0.294% [at 11.6 µM] | activity change, negative = cytotoxicity (CASKI) 7.85% [at 11.6 µM] | activity change, negative = cytotoxicity (Es-2) -0.633% [at 11.6 µM] | activity change, negative = cytotoxicity (HeLa) 8.57% [at 11.6 µM] | activity change, negative = cytotoxicity (Hek293T) 3.77% [at 11.6 µM] | activity change, negative = cytotoxicity (JEG-3) 3.79% [at 11.6 µM] | activity change, negative = cytotoxicity (OV90) -5.89% [at 11.6 µM] | activity change, negative = cytotoxicity (PA-1) 30.3% [at 11.6 µM] | activity change, negative = cytotoxicity (SKOV3) -0.208% [at 11.6 µM] | activity change, negative = cytotoxicity (Tov-21-G) 5.56% [at 11.6 µM] | activity change, negative = cytotoxicity (Tov112D) -3.39% [at 11.6 µM]
